Only some compounds are listed: those with a hit (about 9% of all), similar ones and a draw of the others.
HP1b binding inh: HP1-beta chromodomain-methylated histone interaction inhibition | AlphaScreen HP1-beta / biotin-H3K9me3 peptide binding | 390,000 tested, 0.56% active | P83916 | Potency, µM (top dose mostly 114 µM), inactives show at the top dose activity change, negative = inhibition, actives largely listed as inhibitors; note: nearly all actives have a fitted effect of over 70% in size
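AlphaScreen: HP1-beta (50 nM) preformed 30 min with biotin-H3(1-18)K9me3 peptide (50 nM) in PBS pH 7.4, 0.01% Tween-20. Compound added for 30 min at RT, then streptavidin donor/nickel chelate acceptor beads (10 ug/mL) for 30 min.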
PLK1 PBD block: inhibitors of human PLK1 polo-box domain binding. P53350. Plk1 PBD binding of FITC phosphopeptide, fluorescence polarization. Potency, µM, without a hit: max response, negative = inhibition, usual class: inhibitors. 360,000 tested, 2.8% active; note: series mostly up to about 57 µM; % is set by controls: 0 for no effect and ±100 for the full control effect; nearly all actives have a fitted effect of over 65% in size
BAZ2B inh: inhibitors of human BAZ2B bromodomain; Q9UIF8; AlphaScreen BAZ2B-H3K14Ac peptide displacement; AID 504333; Potency, µM (titrated, usually from 114 µM), for the others: at the highest dose activity change, negative = inhibition, actives largely listed as inhibitors; 360,000 tested, 4.4% active; note: % is set by controls: 0 for no effect and ±100 for the full control effect; nearly all actives have a fitted effect of over 60% in size
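Complex of BAZ2B and biotin-H3K14Ac (50 nM apiece) forms over 30 min at RT, then faces library compounds up to 110 uM for another 30 min; AlphaScreen beads added, 20 min dark incubation, luminescence read.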
12-LOX inh: ALOX12 (human) lipoxygenase inhibition; purified 12hLO, xylenol orange hydroperoxide absorbance; 580,000 tested, 1.1% active; Potency, µM (highest dose often 108 µM), without a hit: at the top dose activity change, negative = inhibition, usual class: inhibitors; P18054; note: % is set by controls: 0 for no effect and ±100 for the full control effect
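Purified human 12hLO at 150 nM in 25 mM Hepes, 0.01% Triton X-100, pH 7.0, preincubated 15 min at room temperature with compound. Reaction started with 40 uM arachidonic acid, 30 min at room temperature. Hydroperoxide measured by Fe-xylenol orange, 573/405 nm absorbance ratio.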
G9a inh: G9a (human) methyltransferase inhibition. 350,000 tested, 8.8% active. Potency, µM (doses to about 102 µM), inactives show top-dose activity, negative = inhibition, most hits filed as inhibitors. G9a H3K9 monomethylation, AlphaScreen, 2 h. AID 504332. Q96KQ7; note: % is set by controls: 0 for no effect and ±100 for the full control effect; nearly all actives have a fitted effect of over 75% in size
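Chemiluminescent proximity detection of H3K9 monomethylation, read after 10 min bead incubation in the dark. Reaction: 20 nM G9a, 500 nM biotin-H3K9 peptide, 20 uM SAM cofactor, 2 h, room temperature, following 15 min enzyme-compound preincubation.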
JMJD2A Tudor inh: inhibitors of human JMJD2A Tudor domain; O75164; AlphaScreen JMJD2A-Tudor / H3K4me3 peptide binding; Potency, µM (titrated, usually from 114 µM), for the others: at the highest dose activity change, negative = inhibition, usual class: inhibitors; 390,000 tested, 4.4% active; note: % is set by controls: 0 for no effect and ±100 for the full control effect; nearly all actives have a fitted effect of over 50% in size
Numbers without * were called inactive; u = inconclusive; x = no result shown; [ ] = remark or other dose. Calls come from the whole dose curve; as a rule, active = well fitted curve in the direction sought with a large enough effect; inconclusive = small, poorly fitted or top-dose-only effect, or another doubt; inactive = no such curve, though single readings can be large; an effect the other way counts as inactive or inconclusive. Potency is the fitted concentration of half-maximal effect.

SMILES | HP1b binding inh | PLK1 PBD block | BAZ2B inh | 12-LOX inh | G9a inh | JMJD2A Tudor inh
CCOC(=O)C1CCCN(C(=O)c2ccc(Cn3c(=S)[nH]c4cc(C(=O)OC)ccc4c3=O)cc2)C1 (stereo not drawn) | 26% | -14% | -16% | -7% | 52%[59 µM] | -14%
Nc1nc(CN2CCOCC2)cs1 | -6% | 24µM* | 1% | -22% | 24%[12.7 µM] | 22µM*
Cc1[nH]c2ccccc2c1C(c1ccccn1)N1CCCC1 (stereo not drawn) | 29% | -23% | -24% | 16% | 45µM* | -11%
O=C1c2cccc3cccc(c23)C(=O)N1CC1CCN(CC(O)COCc2ccc3c(c2)OCO3)CC1 (stereo not drawn) | -27% | -3% | -14% | u | -13%[59 µM] | u
CCN(CC)c1ccc(NS(=O)(=O)c2ccc3c(c2)CCCC3)cc1C(=O)O | x | x | x | 7.9µM* | x | x
Cc1ccc(C)n1NC(=O)c1cccs1 | -3% | -18% | -21% | -1% | -15%[12.7 µM] | -26%
CC(=O)N(Cc1ccccc1)Cc1cc2cc(C)ccc2[nH]c1=O | x | x | x | -8% | x | x
COCCN(C(=O)CSc1nc2ccc(OC)cc2[nH]1)c1c(N)n(Cc2ccccc2)c(=O)[nH]c1=O | 23% | 1% | 5% | u | 20µM* | -21%
CCc1ccc(OCC2c3cc(OC)c(OC)cc3CCN2C(=S)NCCOC)cc1 (stereo not drawn) | 3% | -9% | u | -21% | 16µM* | u
O=C(CCS(=O)(=O)c1cccc2nsnc12)NC1CCCCCC1 | 14% | -27% | -1%[57.1 µM] | u | 40µM* | -11%
Cc1ccc(S(=O)(=O)N(C)C)cc1NC(=S)Nc1cccc2ccccc12 | -9% | 15µM* | -23% | u | u | -27%
COc1cccc(N2CCN(C(C)C(=O)NC34CC5CC(CC(C5)C3)C4)CC2)c1 (stereo not drawn) | -2% | -2% | -35% | 4% | -18% | u
COc1cccc(NS(=O)(=O)c2ccc3c(c2)NC(=O)C(C)S3)c1 (stereo not drawn) | 13% | -15% | -20% | -15% | -2% | -17%
NC(=O)CSc1nnc(-c2ccco2)n1N | 50% | -1% | 3% | 3% | 8% | 5%
CC1CSc2ccccc2NC1=S (stereo not drawn) | -24% | -26% | -5% | -17% | u | -28%
Cc1cccc(-n2ncc3c(N4CCN(c5ccccc5)CC4)ncnc32)c1 | 108% | x | -7% | -25% | -3%[59 µM] | 16µM*
O=C(O)Cc1sc(-c2ccc(Cl)cc2)nc1-c1ccccc1 | u | 24µM* | 0% | 55% | -47%[12.7 µM] | 25µM*
Cc1noc(C)c1C(=O)N1CCC[C@@]2(CCN(C(=O)Nc3cccc(F)c3)C2)C1 | x | x | x | 3%[57.4 µM] | 8%[12.7 µM] | x
O=C(CCN1C(=O)S/C(=C/c2ccccc2)C1=O)Nc1ccc(C(=O)O)c(O)c1 | 19% | -15% | u | -12% | x | 0%
Cc1c(C(=O)NC2CC2)oc2ccc(S(=O)(=O)N3CCCCCC3)cc12 | 39% | -23% | 3% | 0% | 22%[59 µM] | -5%[57.1 µM]
Cc1ccc2c(c1)nnn2C1CCN(CC(=O)N2c3ccccc3CC2C)CC1 (stereo not drawn) | 11% | -4% | -34% | u | 14%[0.0925 µM] | -28%
C=C(C)C(=O)Oc1ccc(N2C(=O)CCC2=O)cc1 | 22% | 0% | 1% | 15% | x | 2%
C/C(=N\Nc1ccc(F)cc1F)c1ccc(Br)s1 | u | -15% | -2% | 32µM* | 8.9µM* | -15%
Cc1cc(N2CCN(C)CC2)nc2ccc(NC(=S)N3CCCCCC3)cc12 | 0%[57 µM] | -9% | -34% | 20% | 56µM* | -35%
COc1cccc(C(C(=O)NC2CCCC2)N(C(=O)CNC(=O)c2ccco2)c2cccnc2)c1 (stereo not drawn) | -3% | -1% | 4% | -15% | 10%[59 µM] | -14%
SMILES | HP1b binding inh | PLK1 PBD block | BAZ2B inh | 12-LOX inh | G9a inh | JMJD2A Tudor inh
Cc1nc(NC(=O)c2ccccc2)sc1-c1csc(Nc2ccc(Cl)cc2)n1 | x | x | -38%[57.1 µM] | x | 45µM* | x
Cc1ccccc1CS(=O)(=O)c1ncc(Cl)c(C(=O)Nc2nnc(C(C)C)s2)n1 | 35% | x | -19% | u | u | u
Oc1ccc(CNc2ccc(F)cc2)c2cccnc12 | -25% | 3.4µM* | 25µM* | u | 1.6µM* | 56µM*
O=S(c1ccccc1)C(c1ccccc1)c1ccccc1 (stereo not drawn) | 55% | u | x | 32µM* | x | -1%
CC1Cc2ccccc2N1C(=O)Cn1cnc2c1c(=O)n(C)c(=O)n2C (stereo not drawn) | -3% | -7% | -37% | -28% | -2% | -14%
Cc1csc(SCC(=O)NC(=O)Cc2ccccc2)n1 | 35% | -6% | 7% | -2% | -14%[59 µM] | -8%
COc1ccccc1CNC(=O)CCC1N=C2c3ccccc3N=C(SCc3ccc(C)cc3C)N2C1=O (stereo not drawn) | 23% | x | -15% | -18% | -8%[59 µM] | -19%
CN(C(=O)c1ccc(NC(=O)Cc2ccc(NC(=O)C3CCN(C(=O)c4ccccc4)CC3)cc2)cc1)C1CCCC1 | 26% | -3% | x | 3% | x | -15%
Nc1cc(=O)[nH]c(SCC(=O)Nc2cc([N+](=O)[O-])ccc2Cl)n1 | u | 21µM* | -20% | -25% | 11% | u
Cc1sc2ncnc(N3CCC(C(=O)Nc4ccc(Br)cc4Br)CC3)c2c1C | 12% | 0% | 7% | -6% | 40µM* | -14%
CCNc1nnc(SCC(=O)c2cc(C)n(C3CC3)c2C)s1 | 7% | -7% | -10% | -12% | 50µM* | -33%
CCOC(=O)C1=C(c2ccccc2)NC(=O)NC1c1cc(OC)c(OC)c(OC)c1 (stereo not drawn) | 45% | 5% | 10% | 376% | -6%[2.33 µM] | 2%
CCOc1cc(C(=O)NCCc2ccc(S(N)(=O)=O)cc2)cc(OCC)c1OCC | 6% | 30µM* | 2% | 0% | x | u
Cc1ccc(NC(=O)c2cc(=O)n(Cc3ccccc3)c(=O)[nH]2)cc1C | -10% | 24µM* | -29% | -4% | 1% | 10µM*
O=C(COc1nc2ccccc2nc1N1CCOCC1)Nc1ccc(S(=O)(=O)N2CCCC2)cc1 | 17% | 10% | 46% | -15% | 38%[59 µM] | -18%
Cc1c(C#N)c(O)[nH]c(=O)c1N=Nc1ccc(S(N)(=O)=O)cc1 | u | -17% | -12% | 40µM* | 79µM* | u
COc1cccc(-n2c(Cc3cc(=O)[nH]c(=O)[nH]3)nnc2SC(C)C)c1 | 57% | -16% | 9% | -10% | 40µM* | -12%
COc1ccc(C2/C(=C(\O)c3ccc4c(c3)OCCO4)C(=O)C(=O)N2Cc2cccnc2)cc1 (stereo not drawn) | 44% | 3% | -5% | -20% | -95% | 3%
